High-throughput results from PubChem.
mIDH1 inhibitor – human IDH1 R132H inhibition. IDH1-R132H enzyme, NADPH consumption, diaphorase/resazurin fluorescence. AID 602179. 390,000 tested, 0.093% active. Potency, µM (doses to about 76.6 µM), without a hit: at the top dose activity change, negative = inhibition, most hits filed as inhibitors. O75874; also: % is scaled to controls: 0 for no effect and ±100 for the full control effect; nearly all actives have a fitted effect of over 65% in size
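IDH1-R132H (0.5 ug/mL) preincubated 30 min with compound, then NADPH (0.016 mM) and alpha-KG (2 mM) added; 80 min at RT, pH 7.5. Remaining NADPH coupled via diaphorase/resazurin to fluorescence (540/590 nm); concentration-response curves normalized to no-enzyme control.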
TrxR1 substrate – is turned over as a substrate by rat TrxR1; 390,000 tested, 0.01% active; purified TrxR1 substrate turnover, NADPH consumption readout; Potency, µM (series often up to 114 µM), without a hit: at the highest dose activity change, negative = substrate turnover; O89049; also: % is scaled to controls: 0 for no effect and ±100 for the full control effect; nearly all actives have a fitted effect of over 50% in size
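Rat TrxR1, dispensed at 90 nM, was prereduced with 400 uM NADPH (final) for 5 min at ~22 deg C, then incubated with compound 15 min before 400 uM selenite. A first-read NADPH fluorescence drop versus no-compound background flagged substrates.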
GLP1R inv ag – inverse agonists of human GLP-1 receptor. HEK293 GLP-1R CRE-luciferase, luminescence, 24 h; GLP-1R form is constitutively active. Potency, µM (titrated, usually from 38.3 µM), for the others: at the highest dose activity change, negative = inhibition, most hits filed as inhibitors. 410,000 tested, 1.6% active. AID 624417; also: % is scaled to controls: 0 for no effect and ±100 for the full control effect; nearly all actives have a fitted effect of over 55% in size
Target sequence (P43220 whole entry, looked up): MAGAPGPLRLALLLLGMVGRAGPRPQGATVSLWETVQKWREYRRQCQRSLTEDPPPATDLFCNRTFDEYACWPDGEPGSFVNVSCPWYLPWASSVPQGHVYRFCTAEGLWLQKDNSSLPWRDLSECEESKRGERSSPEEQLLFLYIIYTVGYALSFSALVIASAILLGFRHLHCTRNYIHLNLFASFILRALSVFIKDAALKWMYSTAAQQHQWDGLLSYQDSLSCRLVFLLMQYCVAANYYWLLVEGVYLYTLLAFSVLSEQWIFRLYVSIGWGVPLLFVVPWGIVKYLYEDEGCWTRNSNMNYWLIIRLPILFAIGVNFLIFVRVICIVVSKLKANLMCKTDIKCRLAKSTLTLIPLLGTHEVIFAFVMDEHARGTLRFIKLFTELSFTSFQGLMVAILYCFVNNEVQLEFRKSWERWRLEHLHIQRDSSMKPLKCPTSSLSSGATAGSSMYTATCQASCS
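Luminescence readout: a drop in cAMP-driven luciferase signal flags inverse agonism at a constitutively active GLP-1R stably expressed in HEK293. Compound exposure lasted 24 hr at 37 deg C, 5% CO2.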
GLP1R cytotox – cytotoxic in the GLP-1 receptor inverse agonist counter-screen. 410,000 tested, 0.13% active. AID 624418. Potency, µM (highest dose often 38.3 µM), for inactives: top-dose activity change, negative = inhibition, most hits filed as inhibitors. HEK293 cAMP-luciferase reporter cells, luminescence, 24 h;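 also: loss of luciferase light is scored as toxicity; % is scaled to controls: 0 for no effect and ±100 for the full control effect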
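Seeding density was 200 cells/uL; after overnight-length (12 h) culture, 23 nL compounds went on for 24 h at 37 °C. Readout used a luciferase detection reagent, luminescence taken after 12 min at room temperature.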
GLP-1R agonist – agonists of human GLP-1 receptor. P43220. HEK293 GLP-1R CRE-luciferase, luminescence, 4-6 h; cells express a hypersensitive GLP-1R form. Potency, µM (top dose mostly 45.6 µM), for the others: at the highest dose activation, actives largely listed as activators. 380,000 tested, 0.007% active. AID 624172; also: % of control where 0% means no effect
rTrxR1 inhibitor – blocks rat thioredoxin reductase 1 | recombinant rTrxR1, NADPH fluorescence consumption, selenite substrate | Potency, µM (top dose mostly 114 µM), inactives show at the highest dose activity change, negative = inhibition, hits mostly inhibitors | AID 588453 | 390,000 tested, 1% active; also: % is scaled to controls: 0 for no effect and ±100 for the full control effect; nearly all actives have a fitted effect of over 65% in size
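Rat TrxR1 (90 nM in the dispensed reagent) was pre-reduced with 400 uM NADPH for 5 min at room temperature, then incubated with compound for 15 min. After 400 uM selenite was added, NADPH fluorescence (Ex 340/Em 450 nm) was followed for 8 min.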
Starred values were filed as active, the others as inactive; i = inactive; ? = inconclusive; · = no result given; [ ] = remark or other dose. Shown are actives, neighbours in structure and some others; about 2.7% of the full set was active somewhere. Calls follow the shape of the dose curve; as a rule, active = well fitted curve in the direction sought with a large enough effect; inconclusive = small, poorly fitted or top-dose-only effect, or another doubt; inactive = no such curve, though single readings can be large; an effect the other way counts as inactive or inconclusive. Potency is read from the fitted curve at half-maximal effect.

SMILES	mIDH1 inhibitor	TrxR1 substrate	GLP1R inv ag	GLP1R cytotox	GLP-1R agonist	rTrxR1 inhibitor
O=C1C=CC2=C3c4cc(O)c(O)cc4CC3(O)COC2=C1O (configuration not stated)	-7%	3%	-3%	-28%	-3%	16µM*
CCN1CCN(c2ccc(S(=O)(=O)N3CCCCC3)cc2NC(=O)/C=C/c2ccc(OC(F)F)cc2)CC1	-4%	-8%	7.1µM*	?	-1%	4%
CCN(CC)C(=O)c1ccc(Oc2ccc([N+](=O)[O-])cc2Cl)cc1	7%	3%[57.1 µM]	?	-3%	8%	30%[57.1 µM]
COc1ccc(N2CC(NC(=O)C3CC3)CC2=O)cc1OC (configuration not stated)	-3%	5%[57.1 µM]	7%	2%	0%	3%[57.1 µM]
CCCCN(CC)CCNc1ncnc2onc(-c3ccc(Cl)cc3)c12	27%	1%	-1%	-16%	0%	4%
COc1ccc(C=C2C=C(C(C)(C)C)C(=O)C(C(C)(C)C)=C2)cc1OC	5%	1%	?	-2%	28%	11µM*
Cc1ccc(COn2c(-c3ccc(Cl)cc3Cl)nc3ncccc32)cc1	2%	-25%[57.1 µM]	10µM*	-29%	-3%	4%[57.1 µM]
CC(C)Oc1ccc(CNC(=O)c2ccc(CS(=O)c3cccc(Cl)c3)o2)cc1 (configuration not stated)	-12%	-6%	-15%	-2%	·	6%
CCOC(=O)c1c(C)[nH]c(CCC(=O)Nc2cc(C)cc(C)c2)c1C	-10%	-5%[57.1 µM]	-17%	-10%	·	0%[57.1 µM]
Cc1ccc(-c2nc(S(=O)(=O)c3ccc(C)cc3)c(N3CCN(c4ccccc4)CC3)o2)cc1	21%	9%	16%	1%	·	29%
CC(=O)Nc1ccc(NC(=O)c2cc3c(=O)n(Cc4cccnc4)ccc3nc2C)cc1	-23%	-1%[57.1 µM]	2%	3%	·	18%[57.1 µM]
CC(C)c1onc(C(=O)N2CCN(C(c3ccccc3)c3ccccc3)CC2)c1[N+](=O)[O-]	-11%	-7%	2.5µM*	27%	-3%	14%
O=S(=O)(CS(=O)(=O)c1ccccc1)c1ccccc1	3%	-10%	26%	-6%	12%	11µM*
CCC(=O)N1CCc2cc(CNC(=O)c3ccc(OC)cc3)ccc21	-22%	-3%[57.1 µM]	6%	-10%	·	26%[57.1 µM]
O=C(c1ccco1)N1N=C(c2ccc(Cl)cc2)CC1c1ccco1 (configuration not stated)	1%	-4%	25%	18%	3%	40µM*
CCOC(=O)/C=C/c1ccc2c(c1)S(=O)(=O)N(C1CCCC1)[C@H]2CC(=O)OCC	·	-8%	·	·	·	23%
Cc1ccccc1NC(=S)NC(=O)C1CCCCC1	0%	-1%	8.9µM*	?	1%	?
O=S(=O)(c1ccc(Oc2ccc3c(c2)OCO3)c(S(=O)(=O)N2CCOCC2)c1)N1CCOCC1	·	-5%	·	·	·	-9%
CCCN(C(=O)c1cn(C)c(=O)c2cc(OC)c(OC)cc12)c1ccc(CC)cc1	-6%	-3%[57.1 µM]	22%	10%	·	17%[57.1 µM]
Cc1ccc(C(=O)c2c3ccc([N+](=O)[O-])cc3[n+]([O-])n2CCCN)cc1	16%	2%	12%	0%	-5%	56µM*
N#CC(C#N)=C(Nc1ccc(F)cc1)SCc1cccc(Br)c1	4%	-12%	2µM*	9%	-8%	-11%
CC(C)(C)NC(=O)C(c1ccc(C(F)(F)F)cc1)n1c(=O)c(-c2cc3ccccc3[nH]2)nc2ccccc21 (configuration not stated)	·	·	2.8µM*	i	·	·
CCCCCCc1ccc(N2C[C@H](CCCCC)[C@@H](CC(=O)NCc3ccccc3)C2=O)cc1	8%	4%	4.5µM*	6%	-4%	28%
CCOc1nc(Nc2ccc(OC)c(Cl)c2)nc(N2CCN(c3ccc(OC)cc3)CC2)n1	0%	3%[57.1 µM]	4.5µM*	21%	11%	13%[57.1 µM]
CC(C)c1ccc(Nc2c(-c3ccccc3O)nc3cnccn23)cc1	-8%	-3%	10µM*	1%	-7%	9%
SMILES	mIDH1 inhibitor	TrxR1 substrate	GLP1R inv ag	GLP1R cytotox	GLP-1R agonist	rTrxR1 inhibitor
CCN(CC)CCNC(=O)C(=O)Nc1c2c(nn1-c1ccc(F)cc1)CSC2	23%	7%[57.1 µM]	-2%	-1%	·	14%[57.1 µM]
CC(C)(C)N/N=C/c1cc(Cl)cc([N+](=O)[O-])c1O	3%	-6%	-1%	?	-21%	-3%
CCOc1cc(/C=C2/C(=O)ON=C2C)cc(Br)c1O	-10%	-7%[57.1 µM]	-9%	-4%	1%	?
Cc1cc(C)c(CSc2ncc(-c3ccc([N+](=O)[O-])cc3)[nH]2)c(C)c1	0%	-1%[57.1 µM]	8.9µM*	-13%	-36%	3%[57.1 µM]
Cc1nc([N+](=O)[O-])c(NCCO)n1Cc1ccccc1	-1%	4%[57.1 µM]	-8%	-18%	1%	-2%[57.1 µM]
COc1ccc(CNC(=O)C2(c3cccs3)CCOCC2)cc1	-27%	-4%[57.1 µM]	-6%	-4%	·	3%[57.1 µM]
CCN(CC)CCOC(=O)c1ccc(NC(=O)CCCN2C(=O)S/C(=C/c3ccc(OC)cc3)C2=S)cc1	1%	-1%[57.1 µM]	2.8µM*	?	-3%	11%[57.1 µM]
CC(C)(C)c1ccc(C(=O)CCC(=O)NCc2ccccc2)cc1	0%	3%	7.9µM*	-20%	15%	11%
O=C1[C@H]2[C@@H](c3ccc(C(F)(F)F)cc3)N[C@]3(CCCN(Cc4ccc(C(F)(F)F)cc4)C3=O)[C@H]2C(=O)N1Cc1ccccc1	14%	·	4.5µM*	3%	-4%	·
CCCN1CCN(C(=O)C2CCN(S(=O)(=O)c3c(C)noc3/C=C/c3ccc(C)cc3)CC2)CC1	-7%	-9%	3.2µM*	?	8%	-3%
Cc1ccc(C(C)C)c(OCC(=O)Nc2ccc(S(=O)(=O)Nc3onc(C)c3C)cc2)c1	·	9%	-30%	-5%	·	1%
CN(Cc1ccccc1)S(=O)(=O)c1ccc(NC(=S)NC(=O)C(C)(C)C)cc1	7%	-9%	?	-2%	-2%	-24%
Cn1ncc(Br)c1C(=O)NC12CC3CC(CC(C3)C1)C2	0%	-6%	10µM*	-16%	6%	-4%
Fc1ccc(-c2nc3nc4ccccc4nc3n2Cc2ccco2)cc1	6%	5%	?	-12%	6%	?
CCCN(CCC)C(=O)Cn1c(=O)n(-c2ccc(OC)cc2OC)c(=O)c2c3c(sc21)CCC3	3%	3%	14%	-8%	0%	10%
CC1CC(C)CN(c2oc(Cc3ccccc3)nc2C#N)C1 (configuration not stated)	5%	-1%	11µM*	106%	13%	4%
CC1CC(C)CN(c2cc(N(C)CCO)c([N+](=O)[O-])c3nonc23)C1 (configuration not stated)	13%	-20%	1%[7.66 µM]	14%[7.66 µM]	0%	14%[57.1 µM]
Cc1nn(C(C)C(=O)N2CCN(c3ccc(Cl)cc3)CC2)c(=O)c2cc3occc3n12 (configuration not stated)	3%	-1%	?	-22%	·	-4%
CCOC(=O)c1[nH]c(C)c(/C(O)=C2\C(=O)C(=O)N(CCCN3CCOCC3)C2c2cccnc2)c1C (configuration not stated)	-1%	-14%	12%	-2%	1%	45µM*
CCOc1cc2[nH]c(=O)n(CCC(=O)N3CCN(c4cccc(Cl)c4)CC3)c(=O)c2cc1OCC	0%	5%[57.1 µM]	18%	16%	·	6%[57.1 µM]
